According to PubChem BioAssay (NCATS):
Values joined by “and” are separate entries in the source; they are usually repeats but may differ in a detail not shown here. Equal values may be shown once. Inconclusive results are not listed. A structure can be active in one record and inactive in another. Values without a mark were called inactive. Active and inactive are the calls of the source. Calls come from the whole dose curve; as a rule, active = well fitted cell-killing curve with a large enough effect in the repeat runs; inconclusive = weak or mixed curves; inactive = flat fitted curve, though single readings scatter.

Assay: qHTS assay for small molecule agonists of the antioxidant response element (ARE) signaling pathway measured by Nrf2-dependant transcriptional activity - cell viability counter screen (AID 720653)
Conditions: ARE-bla HepG2 viability, CellTiter-Glo ATP luminescence, 16 h; max response: active compounds read low
Description: National Center for Advancing Translational Sciences [NCATS] NIH Chemical Genomics Center [NCGC] U.S. Environmental Protection Agency [EPA] National Institutes of Environmental Health Sciences [NIEHS] National Toxicology Program [NTP] Assay Overview: Oxidative stress has been implicated in the pathogenesis of a variety of diseases ranging from cancer to neurodegeneration. The antioxidant response element (ARE) signaling pathway plays an important role in the amelioration of oxidative stress. The CellSensor ARE-bla HepG2 cell line (Invitrogen) can be used for analyzing the Nrf2/antioxidant response signaling pathway. Nrf2 (NF-E2-related factor 2) and Nrf1 are transcription factors that bind to AREs and activate these genes. The CellSensor ARE-bla HepG2 cell line contains a beta-lactamase reporter gene under control of the Antioxidant Response Element (ARE) stably integrated into HepG2 cells. The activation of the report gene under culture conditions can be detected by fluorescence intensity. The cytotoxicity of the compounds against the ARE-bla HepG2 cell line was quantified by measuring the intracellular ATP content.
Assay Protocol Summary: ARE-bla HepG2 cells were dispensed at 2,000 cells/5 ul/well in 1536-well black wall/clear bottom plates using a Multidrop Combi (ThermoFisher Scientific, Waltham, MA) dispenser. After the assay plates were incubated at 37C/5% CO2 for 5 hrs, 23 nL of compounds dissolved in DMSO, positive controls or DMSO only was transferred to the assay plate by a pintool work station (Kalypsys, San Diego, CA). The plates were incubated at 37C/5% CO2 for 16 hrs. After 1 uL of LiveBLAzer B/G FRET substrate was added using a Flying Reagent Dispenser (FRD) (Aurora Discovery, San Diego, CA), the assay plates were incubated at room temperature for 2 hrs. The fluorescence intensity was measured by an Envision (PerkinElmer, Shelton, CT) plate reader. Cell viability using CellTiter Glo viability assay (Promega, Madison, WI) was also measured by adding 4 ul/well of CellTiter-Glo reagent into the same assay plate using a FRD. After 30 min incubation at room temperature, the luminescence intensity in the plates was measured using a ViewLux (PerkinElmer) plate reader.
% is set by controls: 0 for no effect and ±100 for the full control effect; potency is the fitted concentration of half-maximal effect.

Compound | max response | Potency
CCCCC(O)(Cn1cncn1)c1ccc(Cl)cc1Cl (stereo not given) | -0.171% | 
N#Cc1cc(I)c(O)c(I)c1 | -6.44% | 
OC(c1ccc(Cl)cc1)(c1ccc(Cl)cc1)C(Cl)(Cl)Cl | -1.65% | 
O=[N+]([O-])C(Br)Br | -11.4% | 
Clc1ccc([C@@]2(Cn3cncn3)C[C@@H](Br)CO2)c(Cl)c1 | 2.35% | 
N#CC(Cl)Cl | -22.9% | 
CCOC(=O)COc1cc(-c2nn(C)c(OC(F)F)c2Cl)c(F)cc1Cl | 13.2% | 
CCC(C)(C)c1ccc(O)c(C(C)(C)CC)c1 | -16.3% | 
C#CCC1=C(C)[C@H](OC(=O)[C@H]2[C@H](C=C(C)C)C2(C)C)CC1=O | -1.44% | 
Clc1ccc(C(Cl)(Cl)Cl)cc1 | -2.36% | 
CC(C)(C)C(O)C(Oc1ccc(-c2ccccc2)cc1)n1cncn1 (stereo not given) | -1.48% | 
Cc1cc(C)nc(Nc2ccccc2)n1 | -4.46% | 
Nc1ccccc1C(=O)OCCc1ccccc1 | 0.51% | 
O=C(O)COc1ccc(Cl)cc1 | 1.53% | 
CCCN(CCOc1c(Cl)cc(Cl)cc1Cl)C(=O)n1ccnc1 | -20.2% and 3.11% | 
CC(Oc1cc(Cl)c(Cl)cc1Cl)C(=O)O (stereo not given) | 15.3% | 
C#CC(C)(C)NC(=O)c1cc(Cl)cc(Cl)c1 | 4.89% | 
Cc1c(F)c(F)c(COC(=O)C2C(/C=C(\Cl)C(F)(F)F)C2(C)C)c(F)c1F (stereo not given) | -20.4% | 
CS(=O)(=O)NC(=O)c1cc(Oc2ccc(C(F)(F)F)cc2Cl)ccc1[N+](=O)[O-] | -2.76% | 

Compound | max response | Potency
ClC1=C(Cl)C(Cl)(Cl)C(Cl)=C1Cl | -1.05% | 35.5 µM (active)
CNC(=O)Oc1cccc2c1OC(C)(C)C2O (stereo not given) | -15.8% | 
CCCCOCN(C(=O)CCl)c1c(CC)cccc1CC | -23.8% | 
CNC(=O)N(C)c1nc2ccccc2s1 | -8.17% | 
O=C(NC(=O)c1c(F)cccc1F)Nc1cc(Cl)c(OC(F)(F)C(F)C(F)(F)F)c(Cl)c1F (stereo not given) | -22% | 
O=C1C2(Cl)C3(Cl)C4(Cl)C(Cl)(Cl)C5(Cl)C3(Cl)C1(Cl)C5(Cl)C24Cl (stereo not given) | 5.47% | 50.1 µM (active)
CCOc1nc(F)cc2nc(S(=O)(=O)Nc3c(Cl)cccc3Cl)nn12 | -9.33% | 
ClCc1ccccc1Cl | -2.98% | 
CCOP(=S)(S)OCC | 2.15% | 
OC(Cn1cncn1)(c1ccc(F)cc1)c1ccccc1F (stereo not given) | -4.37% | 
Nc1nc(N)nc(N)n1 | -2.99% | 
Nc1cnn(-c2ccccc2)c(=O)c1Cl | 11.3% | 
Cc1nc(N(C)C)nc(OC(=O)N(C)C)c1C | -25.3% | 
CC(C)(C)C(=O)[C@H](Oc1ccc(Cl)cc1)n1cncn1 | -6.65% | 
CCC(C)(NC(=O)c1cc(Cl)c(C)c(Cl)c1)C(=O)CCl (stereo not given) | 0.353% | 
C=CCOC(=O)C(C)(C)OC(=O)c1cc(-n2c(=O)cc(C(F)(F)F)n(C)c2=O)ccc1Cl | -16.6% | 
CCOP(=S)(Oc1cnc(C(C)(C)C)nc1)OC(C)C (stereo not given) | -5.89% | 
O=[N+]([O-])c1ccccc1Cl | 10.4% and -3.52% | 
CCCCCCCCCCCC#N | -0.799% | 
